# Assay results reported in PubChem BioAssay AID652105 (National Center for Advancing Translational Sciences (NCATS), 2013).
# Out of some 330,000 compounds screened, about 4,100 (1.2%) were called active. Roughly 2% stayed inconclusive and do not appear here. Many of the other results were omitted from the sample, so actives are more common in it than they were. A number with no mark means an inactive call. The calls were made as follows: active = max response of -50% or lower; inconclusive = between -30% and -50%; inactive = -30% or higher.
# Biological target: Phosphatidylinositol 5-phosphate 4-kinase type-2 alpha (Homo sapiens) (UniProt P48426)
# Sequence (P48426 whole entry, looked up): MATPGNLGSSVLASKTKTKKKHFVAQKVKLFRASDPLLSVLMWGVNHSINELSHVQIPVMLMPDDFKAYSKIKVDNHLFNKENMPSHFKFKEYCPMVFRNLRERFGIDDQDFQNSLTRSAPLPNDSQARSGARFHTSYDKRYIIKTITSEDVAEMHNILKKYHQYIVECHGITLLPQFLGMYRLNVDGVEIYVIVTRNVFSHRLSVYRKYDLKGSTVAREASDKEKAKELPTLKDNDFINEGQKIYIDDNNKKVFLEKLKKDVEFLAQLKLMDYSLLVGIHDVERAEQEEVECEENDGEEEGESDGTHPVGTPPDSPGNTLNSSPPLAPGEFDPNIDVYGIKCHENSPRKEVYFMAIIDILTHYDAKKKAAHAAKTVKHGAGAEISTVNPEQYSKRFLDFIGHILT
# Assay: qHTS for Inhibitors of phosphatidylinositol 5-phosphate 4-kinase (PI5P4K); also: value at the top dose of about 77 µM
# Conditions: PI5P4Kalpha enzyme, ADP-Glo luminescence, 60 min; active compounds read low
# In short: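 Enzyme plus substrate dispensed, test compounds pinned in, then ATP (5 microM final) added. After 60 min at RT, ADP-Glo reagent 1 for 45 min and reagent 2 for 30 min preceded luminescence imaging.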
# % is scaled to controls: 0 for no effect and ±100 for the full control effect.
row,Structure (SMILES),max response
1,CN(C(=O)COC(=O)c1cc(-c2ccco2)nc2ccccc12)C1CCS(=O)(=O)C1 (stereo not drawn),-66.2% (active)
2,COc1ccc(N(C(=O)c2cccnc2)S(=O)(=O)c2ccc(OC)c(OC)c2)cc1,0.0951%
3,COc1ccc(C(C)(O)c2nc(-c3cc(F)cc(F)c3)cs2)cc1 (stereo not drawn),30.3%
4,O=c1cc(CN2CCN(S(=O)(=O)/C=C/c3ccccc3)CC2)c2ccc(O)cc2o1,-55% (active)
5,C=CCn1c(=S)[nH]c2scc(-c3ccco3)c2c1=O,-84.2% (active)
6,NS(=O)(=O)c1ccc(-c2ccc(/C=C3\SC(=O)NC3=O)o2)cc1,-52.9% (active)
7,COCCNc1ncnc2c1ncn2[C@H]1CN(Cc2ccc(OC)cc2)C[C@@H](CO)O1,2.79%
8,COc1ccc(S(=O)(=O)Nc2ccc3c(c2)OCO3)cc1Cl,-4.52%
9,N=c1c2c3c(sc2ncn1N)CCCCC3,0.011%
10,CC(C)C1C(=O)N(Cc2cn(CCC3OCCO3)nn2)CCS(=O)(=O)N1Cc1ccc(-c2ccccc2C(F)(F)F)cc1 (stereo not drawn),22.5%
11,Cc1ccccc1Cn1c(C)c(C(=O)NCc2cccc(C(F)(F)F)c2)sc1=O,6.94%
12,COc1c(C)cc(C(O)c2ncc(-c3cccc(C(F)(F)F)c3)[nH]2)cc1C (stereo not drawn),-7.49%
13,Cc1ccc(Nc2nnc(SCC(=O)c3cc4ccccc4o3)s2)cc1C,-55.9% (active)
14,Clc1cccc(-c2nc3nc4ccccc4nc3n2Cc2ccco2)c1,-4.59%
15,Cc1cc(C)n2c(Nc3c(C)cccc3C)c(CCc3ccccc3)nc2n1,0.703%
16,CN1CCN(/N=C/c2ccc(-c3ccc([N+](=O)[O-])cc3)o2)CC1,-0.908%
17,COC(=O)c1ccc2nc(-c3ccccc3)c(Cc3ccc(OC)cc3C)n2c1,-3.87%
18,COc1ccc(-n2nnnc2-c2nc3ccccc3s2)cc1,11.9%
19,COc1cc(NC(=O)c2cc(-c3ccc(F)cc3OC(C)C)n[nH]2)cc(OC)c1OC,-6.5%
20,CCn1c(COc2c(C)cccc2C)nnc1SCc1nc2ccccc2c(=O)[nH]1,-1.01%
21,CCCCC(=O)NNC(=S)NC(=O)C(c1ccccc1)c1ccccc1,-62.6% (active)
22,COC(=O)C1(C(=O)OC)C[C@H](c2ccccc2)N(Cc2ccccc2OC)[C@@H]1c1ccccc1,15.9%
23,CCSc1nc(C)c(CCOc2cccc(C)c2)c(=O)[nH]1,0.672%
24,CCCCCc1c(Cc2ccccc2)ncn1CCc1ccccc1OC,-4.89%
25,Cc1ccnc(-n2sc3ccccc3c2=O)n1,-98.6% (active)
26,Cc1cccnc1C(NC(=O)C1CCN(Cc2ccc(Cl)c(Cl)c2)CC1)c1ccc(Cl)cc1 (stereo not drawn),13.1%
27,O=c1[nH]n2c(-c3ccccc3)nc(O)c2c2ccccc12,-2.92%

row,Structure (SMILES),max response
1,CC1(C)OC(=O)C2=C(C[C@@H](C3CCCC3)O[C@@H]2c2ccc(Cl)cc2)O1,3.13%
2,CC(C)c1ccc(CC(=O)N2CCC2(C)C(=O)NS(=O)(=O)c2ccc(C(C)(C)C)cc2)cc1 (stereo not drawn),3.85%
3,O=C(NCc1ccc(F)cc1)c1cc(C2CCCCN2C(=O)c2cccs2)on1 (stereo not drawn),-3.15%
4,Cc1ccc(S(=O)(=O)N2[C@@H](Cc3ccccc3)CO[C@H]2CC(=O)OCc2ccccc2)cc1,4.77%
5,COc1cc(/C=N/O)cc(Br)c1OCc1cccc(Cl)c1,39.6%
6,Fc1ccc(COc2ccc(-c3nnco3)cc2)cc1,-2.69%
7,CCCc1[nH]nc2c1C(C1CC=CCC1)C(C#N)=C(N)O2 (stereo not drawn),-60.2% (active)
8,CCC(=O)N1Cc2cc(C(=O)NCc3cccc(F)c3)nc(-c3cccc(C4=CCCC4)c3)c2[C@H]1CCO,-0.668%
9,CC(=O)c1ccc(S(=O)(=O)N2CCC3(CC2)OCCO3)cc1,1.8%
10,COCCCNC(=O)c1cccc2c(-c3ccc(O)c(OC)c3)coc12,4.94%
11,CC=CCn1c(SCCCc2ccccc2)nc2c1c(=O)[nH]c(=O)n2C,-3.45%
12,CCc1nc2c(OCCOc3ccccc3)cccn2c1N(C)C(=O)c1cccs1,-2.92%
13,OC(c1ccc(Cl)c(F)c1)c1ncc(-c2ccccc2Cl)[nH]1 (stereo not drawn),10.9%
14,Cc1cc(O)c(Sc2ccccc2)c(=O)o1,5.88%
15,CC1(C(=O)NS(=O)(=O)c2ccccc2)CCN1C(=O)C1CCCCC1 (stereo not drawn),0.69%
16,O=C(Nc1ccccc1)C1CCN(C(=O)c2ccc(Br)cc2)CC1,-5.42%
17,Cc1ccc(N2NC(=O)/C(=C/C=C/c3ccco3)C2=O)cc1C,-13.7%
18,Fc1cccc(Cc2c(-c3ccc(Cl)cc3)nc3ccc(Cl)cn23)c1,1.89%
19,CC(=O)Nc1cccc(-c2cc(NC(C)=O)c3ncc(-c4ccccc4)n3c2)c1,-5.78%
20,Cc1ccc([C@H]2C[C@H](O)[C@@H](n3cc(COC(=O)c4ccccc4)nn3)CN2CC2CCCCC2)cc1,19.2%
21,COc1ccc(C(=O)N2CCC(C(=O)Nc3ccc(C)cc3)CC2)cc1,-67.6% (active)
22,Cc1cc(=O)n2[nH]c(-c3cccc(Cl)c3)cc2n1,-3.84%
23,Cc1ccc(S(=O)(=O)NCCSc2ccccc2)cc1[N+](=O)[O-],-4.48%
24,CCc1cccc(CC)c1N1C(=O)CC(Sc2ccccc2N)C1=O (stereo not drawn),0.428%
25,Cc1nn(C)cc1/C=C1\CCC/C(=C\c2cn(C)nc2C)C1=O,-2.16%
26,COC(=O)/C=C\C(=O)Nc1cccc([N+](=O)[O-])c1,-26.6%
